Values joined by “and” are separate entries in the source; they are usually repeats but may differ in a detail not shown here. Equal values may be shown once. Compounds without any hit were thinned out: in the full panel of roughly 79,000, 15% have a hit. Where a structure was tested more than once in an assay, its records may differ in their call. Active and inactive are the calls of the source. No stated cut-off is given here; in the data, active means growth inhibition above about 70%; inactive means the rest.
Assay: NCI Yeast Anticancer Drug Screen. Data for the mlh1 rad18 strain (AID 175)
Conditions: S. cerevisiae mlh1 rad18 strain growth inhibition, stronger effect = higher value
Procedure: Growth inhibition of yeast strains with defined genetic alterations is measured as a screen for potential anti-cancer activity. Selected strains with alterations in DNA damage repair or cell cycle control were exposed to compounds and growth inhibition was measured relative to vehicle treated controls. The strain used in this assay is mlh1 rad18

[1] = at 5.0 µM (retest, dose inferred, filed as 0.5)
[2] = at 50.0 µM (retest, dose inferred, filed as 5.0)

Row | Structure (SMILES) | growth inhibition [1] | growth inhibition [2] | growth inhibition (at 50.0 µM)
1 | O=c1ccc(=O)n(-c2ccccc2)[nH]1 | 38% (inactive) | 95% (active) | 79.4% (active) and -20.1% (inactive)
2 | c1ccc(-c2cnc3ccccc3c2)cc1 | -127% (inactive) and -135% (inactive) | -30% (inactive) and -44% (inactive) | 55.5% (inactive) and 45% (inactive)
3 | COC(C(O)CO)C(O)C(O)C(=O)NNc1ccccc1 (configuration not stated) | 28% (inactive) | 96% (active) | 94.5% (active)
4 | Cc1cc(-c2cc(C)c(O)c(C(C)(C)C)c2)cc(C(C)(C)C)c1O | 46% (inactive) and 3% (inactive) | 99% (active) and 92% (active) | 70.5% (active) and 84.8% (active)
5 | Cc1cc(=O)oc2c(C)c3occc(=O)c3cc12 | 11% (inactive) | 21% (inactive) | 63.1% (inactive)
6 | CCOC(=O)C(C(=O)OCC)=P(c1ccccc1)(c1ccccc1)c1ccccc1 | 0% (inactive) | 26% (inactive) | 21.1% (inactive)
7 | Nc1ccc(F)cc1S | 15% (inactive) | 76% (active) | 89.3% (active)
8 | Clc1ccc(NCNC2Nc3ccccc3N2)cc1Cl | 55% (inactive) | 98% (active) | 29.8% (inactive)
9 | CCO/C(C)=C(/C#N)C(N)=S | 3% (inactive) | 84% (active) | 42.9% (inactive)
10 | CCc1ccc2c(c1)N(CC(C)CN(C)C)c1ccccc1S2 (configuration not stated) | -9% (inactive) | 63% (inactive) | 83.5% (active)
11 | Cc1sc2ccc3ccccc3c2[n+]1C | 32% (inactive) and -17% (inactive) | 46% (inactive) and 8% (inactive) | 86.7% (active) and 96.7% (active)
12 | O=C1OC(C2=CC(=O)c3ccccc3C2=O)C(Cl)=C1Cl (configuration not stated) | 11% (inactive) | 77% (active) | 94.8% (active)
13 | Brc1ccccc1-c1ncc(-c2ccccc2)o1 | 37% (inactive) | 82% (active) | 56.9% (inactive)
14 | COc1cccc(/C=N/C(/N=C/c2cccc(OC)c2O)c2cccc(OC)c2O)c1O | 4% (inactive) | 65% (inactive) | 94.8% (active)

Reference: PubChem BioAssay (NCI)
